PubChem BioAssay (NCI)
Compounds without any hit were thinned out: in the full panel of roughly 83,000, 20% have a hit.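 96-well plates, one dose, 48 hours. Percent growth reported; active if below 10.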 Unmarked numbers belong to inactive results. Activity calls are given as the source filed them.

Experiments:
Experiment in all cases: NCI-60 one-dose screen, 48 h (100 = growth as untreated, 0 = no growth, -100 = all killed)
Settings in all cases: 10 µM unless noted
[1] = test system: NCI-H23 lung
[2] = test system: NCI-H226 lung
[3] = test system: NCI-H322M lung
[4] = test system: HOP-62 NSCLC
[5] = test system: NCI-H460 lung
[6] = test system: HOP-92 NSCLC
[7] = test system: NCI-H522 lung
[8] = test system: A549/ATCC NSCLC
[9] = test system: 786-0 renal
[10] = test system: COLO 205 colon

Structure (SMILES)	growth [1]	growth [2]	growth [3]	growth [4]	growth [5]	growth [6]	growth [7]	growth [8]	growth [9]	growth [10]
COc1ccc2nc(-c3ccc(OC)c(OC)c3)cc(-c3nnc(SCC(=O)Nc4ccc(/C(C)=N\O)cc4)n3-c3ccccc3)c2c1	91.5%	74.6%	84.5%	87.9%	89.6%	61.6%	42%	70.7%	88.5%	112%
CN(C)c1ccc(-c2ccc3[nH]c(=O)nc(-c4ccc(F)cc4)c3c2)cn1	56.2%	68.3%	68.2%	48.2%	21.6%	56.1%	14.9%	39.6%	30.4%	39.6%
Nc1ccccc1NS(=O)(=O)c1ccc(Cl)cc1	94.5%	103%	81.9%	106%	104%	78.8%	85.2%	107%	98%	104%
Cc1ccc(C(=O)/C(=C/c2ccc([N+](=O)[O-])cc2)S(=O)Cc2ccccc2)cc1 (stereo not given)	13.6%	47.1%	81.6%	47.9%	22.1%	36.9%	-32% (active)	65.1%	-49.5% (active)	-26.4% (active)
CCOC(=O)CC[C@H](NC(=O)c1ccc(NC)c2ccccc12)C(=O)OCC	105%	100%	106%	93.6%	101%	92.3%	91.2%	89.9%	102%	106%
CCOC(=O)c1c(C)nc2c(c1N)/C(=C/c1cccs1)C(=O)N2c1ccc(OC)cc1	43.9%	40.5%	70.6%	10.2%	34.1%	22%	29.8%	34.5%	5.33% (active)	63.2%
C=C1C(=O)O[C@H]2[C@H]1CC/C(COC(=O)CCCCCCCCC(=O)OC/C1=C/CC[C@@]3(C)O[C@H]3[C@H]3OC(=O)C(=C)[C@@H]3CC1)=C\CC[C@@]1(C)O[C@@H]21	-37.5% (active)	1.19% (active)	83.9%	60.2%	27.1%	-25.9% (active)	-51.3% (active)	77.1%	-29.1% (active)	-46.4% (active)
COc1cc(NC(=O)COc2cc(C)nc3ccc(OC)cc23)cc(OC)c1	86.9%	87.1%	94%	91.3%	95%	94.1%	75%	87%	97.1%	69.4%
CCSc1ccc(C2C(Br)C(=O)N2c2cc(OC)c(OC)c(OC)c2)cc1 (stereo not given)	25.2%	50.2%	50.5%	30%	10.1%	28.2%	7.68% (active)	18.2%	8.1% (active)	-38.5% (active)
O=CN1N=C(c2ccc(F)cc2)CC1c1cccc(Nc2ccnc3cc(C(F)(F)F)ccc23)c1 (stereo not given)	42.5%	60.3%	85.1%	60.8%	46.7%	67.4%	45.6%	61%	76.1%	32.3%
COc1cc2c(cc1OCCCOc1cc3c(cc1OC)C(=O)N1CC(F)(F)C[C@H]1C=N3)N=C[C@@H]1CC(F)(F)CN1C2=O	5.01% (active)	-20.1% (active)	29%	11.1%	7.32% (active)	-35.4% (active)	-26.4% (active)	36.1%	-22.8% (active)	3.85% (active)
Cc1ccc(C2CC(c3ccc(Nc4nc(NCCO)nc(NCCO)n4)cc3)=NN2c2ccc(Cl)cc2)cc1 (stereo not given)	71.8%	101%	51.3%	67.6%	26.6%	88.6%	67%	48.1%	23.7%	70.3%
CC(=O)O[C@@H]1C[C@]2(C)[C@H]3[C@H](O)C[C@@H]4C5=CC(C)(C)CC[C@]5(C)CC[C@@]4(C)[C@]3(C)CC[C@H]2C(C)(C)[C@H]1O	95.7%	99.4%	118%	101%	102%	115%	103%	94%	99.3%	117%
O=C(Nc1nc(-c2ccccc2Cl)cs1)c1cc(-c2ccc(Br)cc2)nc2ccccc12	14.3%	37.5%	70.4%	52.6%	45.9%	21.4%	4.64% (active)	37.5%	75.3%	67.2%
C#C[C@@]1(O)[C@@H](CO)O[C@@H](n2cc(F)c3c(N)ncnc32)[C@@H]1O	-30.5% (active)	-62.3% (active)	-2.54% (active)	17.5%	0.623% (active)	-15% (active)	-1.45% (active)	-37.9% (active)	-29.5% (active)	-43.4% (active)
CCOCCc1c(O)nc(SC)[nH]c1=O	91.9%	92%	111%	93.3%	107%	99.1%	94.7%	103%	103%	105%
C=C1C(=O)O[C@H]2[C@H]1CC/C(COC(=O)/C=C/c1cccnc1)=C\CC[C@@]1(C)O[C@@H]21	56.2%	38.5%	93.6%	72.4%	77.4%	19.1%	-43.5% (active)	61.8%	2.95% (active)	-46% (active)
N#Cc1c(-c2ccc(F)cc2)nc(N/N=C/c2c[nH]c3ccccc23)nc1N1CCOCC1	91.8%	125%	66.5%	69.6%	16.5%	68.1%	46.3%	47.1%	-24.4% (active)	40.1%
Cc1nc2sc(C(=O)Nc3cccc4ccccc34)c(N)c2cc1C(C)O (stereo not given)	26.2%	70.7%	44.8%	39.8%	9.5% (active)	83.7%	-15.9% (active)	22.7%	34.1%	-5.28% (active)
O=C1CC23OC4ON=C(Br)C4C2C(O)c2ccccc2N13 (stereo not given)	87.9%	97.7%	96.8%	106%	106%	107%	79.6%	103%	101%	125%
O=[N+]([O-])c1cccc(CN(Cc2cccc([N+](=O)[O-])c2O)c2ccccc2)c1O	58.4%	83.2%	60.1%	78.4%	80.1%	54.5%	63.9%	71%	51.1%	78%
O=S(=O)(Nc1nccs1)c1ccc(Nc2nc(-c3ccncc3)cs2)cc1	108%	102%	126%	93.8%	99.3%	96.9%	97.6%	104%	97.8%	93.2%
CN(C)CCCn1c2c(c3cc(-c4ccco4)ccc3c1=O)C(=O)c1ccccc1-2	71.8%	77.2%	81.3%	59.2%	46.3%	71.6%	59.9%	67.7%	69.2%	52.9%
COC(=O)c1ccc2c(c1)NC(=O)[C@@H]1CCCN21	88.6%	98.5%	99.3%	85.7%	106%	87.5%	70%	98.2%	97.8%	108%
O=C(Nc1cc(=O)[nH]c(=O)[nH]1)C(Cl)Cl	107%	102%	95.5%	106%	109%	98.8%	90.3%	97.4%	107%	122%
COC(=O)/C=C1\SC(=Nc2cccc(Cl)c2)N(CCc2c[nH]c3ccccc23)C1=O	69.9%	101%	62%	41.5%	51.3%	82.4%	24.2%	48%	60.6%	12.1%
